According to PubChem BioAssay (NCATS):
Records with an inconclusive call do not appear. The source made the active and inactive calls. The call rests on the fitted dose curve; in most records, active means well fitted cell-killing curve with a large enough effect; inconclusive means small, poorly fitted or top-dose-only effect; inactive means flat fitted curve, though single readings scatter.
Potency means the concentration at half of the fitted maximal effect.

Test: qHTS of pediatric cancer cell lines to identify multiple opportunities for drug repurposing: Primary screen for U-2 OS cells (AID 1347096); further: nearly all actives have a fitted effect of over 50% in size
Settings: U-2 OS viability, CellTiter-Glo luminescence, 48 h; series mostly up to 46 µM; activity change, negative = cytotoxic: at the top concentration
From the text: Drug repurposing or repositioning has been offered as a strategy for drug development in oncology programs. This approach has special potential for childhood cancers and other rare or orphan diseases, where the expected return on new drug development has been a disincentive to pharmaceuticals.
In this project we exploit the poly-pharmacology of drugs to discover new indications via phenotypic screening of a panel of 19 well-characterized cell lines derived from solid tumors seen in children and adolescents. The goal is to identify approved drugs with previously unrecognized anticancer properties that has the potential to reveal new mechanisms and biological processes involved in carcinogenesis or drug resistance. We employed a titration-based paradigm (quantitative high-throughput screening or qHTS), where all compounds were tested at multiple concentrations for their effect on cell viability. Concentration-response curves (CRCs) were derived directly from the primary screen, and both potency and efficacy values were used to identify compounds with robust bioactivity profiles. We screened the NIH Chemical Genomics Center (NCGC) Pharmaceutical Collection (NPC) and Mechanism Interrogation Plate (MIPE) small molecule collections of approved and investigational compounds against these cell lines; and measured metabolically active cells after 48 hours of compound treatment as a proxy for cell viability.
Assay Submitter: Nathalia J. Martinez, National Center for Advancing Translational Sciences, National Institutes of Health, Rockville, MD, USA; email: natalia.martinez@nih.gov
[1] Shen, M et al. Quantitative high-throughput phenotypic screening of pediatric cancer cell lines identifies multiple opportunities for drug repurposing. Oncotarget 2017 Dec 19;9(4):4758-4772. PMID 29435139.
The cells were obtained from University of North Carolina (UNC), Pediatric Preclinical Testing Program (PPT), and Coriell Institute (CI).
qHTS cell viability assay:
Cells were assayed in growth media at a density of 500-1,000 cells/well. Five microliters of cells were dispensed into 1,536-well, white, solid-bottom, TC-treated plates (Greiner Bio One) using a multidrop dispenser and incubated at 37 degrees C, 5% CO2, under a humidified atmosphere for 5 hours. Twenty-three nanoliters of compounds and controls (neutral control DMSO or positive control bortezomib at final concentration of 2.3 µM) were subsequently transferred by Kalypsys pintool. For primary screens, the MIPE collection was tested at 11-point dilutions (final concentrations range from 0.78 nM to 46 µM) and the NPC collection at 8-point dilutions (final concentrations range from 0.59 nM to 46 µM). Compounds tested in follow-up screens were assayed at 11-point dilutions. Cells were incubated for 48 hours, followed by addition of 3 µL of CellTiter-Glo (Promega). After a 15 min incubation at room temperature, samples were analyzed for luminescence intensity using a ViewLux High-throughput CCD imager equipped with clear filters.
For c1ccc(CNc2nc(N3CCOc4ccccc43)nc3c2CCCC3)cc1, the “activity change, negative = cytotoxic” value was -8.53% (inactive). For CCC(=O)NCC[C@@H]1CCc2ccc3c(c21)CCO3, the “activity change, negative = cytotoxic” value was 7.43% (inactive). For COc1nc(C)cnc1NS(=O)(=O)c1cccnc1-c1ccc(-c2nnco2)cc1, the “activity change, negative = cytotoxic” value was 16.7% (inactive). For Cc1ccc(S(=O)(=O)OCC(=O)Nc2ccc(C(=O)O)c(O)c2)cc1, the “activity change, negative = cytotoxic” value was 9.77% (inactive). With O=c1[nH]c(=O)n([C@H]2C[C@@H](O)[C@@H](CO)O2)cc1C(F)(F)F the “activity change, negative = cytotoxic” value was 7.1% (inactive). In the case of CC=C(C(=CC)c1ccc(O)cc1)c1ccc(O)cc1, the “activity change, negative = cytotoxic” value is reported as -10% (inactive). With CCC=CC[C@H]1C(=O)CC[C@@H]1CC(=O)OC the “activity change, negative = cytotoxic” value was 16.2% (inactive). With CC1(C)C(N(O)C(=O)Nc2ccc(Cl)cc2)N(c2ccc(Cl)cc2)C(=O)N1CC(=O)NN=CC=Cc1ccc([N+](=O)[O-])o1 (stereo not given) the “activity change, negative = cytotoxic” value was -3.68% (inactive). With Cn1c(=O)c(Oc2ccc(F)cc2F)cc2cnc(NC3CCOCC3)nc21 the “activity change, negative = cytotoxic” value was 3.52% (inactive). In the case of Cc1csc(-c2nnc(Nc3ccc(Oc4ncccc4-c4ccnc(N)n4)cc3)c3ccccc23)c1, the “activity change, negative = cytotoxic” value is reported as -6.71% (inactive). For CN1CCN(c2cccc(Nc3nc4c(-c5ccc(S(C)(=O)=O)cc5)cccn4n3)c2)CC1, the “activity change, negative = cytotoxic” value was 15.1% (inactive). For COc1ccc(CCN(C)CCCOc2ccc(S(=O)(=O)c3[nH]c4ccccc4c3C(C)C)cc2)cc1OC, the “activity change, negative = cytotoxic” value was 6.41% (inactive). For FC(F)(F)c1ccc(C=Cc2nc(COc3ccc(CCCCn4ccnn4)cc3)co2)cc1, the “activity change, negative = cytotoxic” value was -10.2% (inactive). In the case of Cc1cn([C@@H]2C[C@@H](O)[C@H](CO)O2)c(=O)[nH]c1=O, the “activity change, negative = cytotoxic” value is reported as 5.18% (inactive). With CC(C)(O)CC(=O)NCCn1ccc2ncnc(Nc3ccc(Oc4cccc(C(F)(F)F)c4)c(Cl)c3)c21 the “activity change, negative = cytotoxic” value was 10% (inactive). In the case of CCNC(=O)Nc1ccc(Oc2ncnc(N)c2C=NOC)cc1Cl, the “activity change, negative = cytotoxic” value is reported as -0.452% (inactive). In the case of Cc1ccc2c(c1)C(=O)[C@]1(O)CCN(c3ccccc3)C1=N2, the “activity change, negative = cytotoxic” value is reported as -4.08% (inactive). For CC(C)CNc1ccnc(NCc2csc(-c3ccccc3)n2)n1, the “activity change, negative = cytotoxic” value was -19.7% (inactive). In the case of CS(=O)(=O)c1ccc(C2=C(c3ccccc3)C(=O)OC2)cc1, the “activity change, negative = cytotoxic” value is reported as 12.4% (inactive). With C[C@@]1(C(=O)Nc2ccc(F)nc2)CCCN1c1nc(Nc2cc(C3CC3)[nH]n2)c2cccn2n1 the “activity change, negative = cytotoxic” value was -18.9% (inactive). In the case of Cc1cc(NC(=O)Nc2ccc(N(C)C)cc2)c2cc(F)cc(F)c2n1, the “activity change, negative = cytotoxic” value is reported as -6.97% (inactive). In the case of CNC(=O)c1cc(Oc2ccc(NC(=O)Nc3ccc(Cl)c(C(F)(F)F)c3)c(F)c2)ccn1, the Potency is reported as 23.5 µM (active). In the case of C=C1c2cccc(O)c2C(O)=C2C(=O)[C@@]3(O)C(O)=C(C(N)=O)C(=O)[C@@H](N(C)C)[C@@H]3[C@@H](O)[C@H]12, the “activity change, negative = cytotoxic” value is reported as 9.47% (inactive). For CCN1C[C@H](C)n2c(c(O)c3c(=O)n(Cc4ccc(F)c(Cl)c4)nc(C(=O)NC)c32)C1=O, the “activity change, negative = cytotoxic” value was 4.67% (inactive). In the case of CC=C1C2C=C(C)CC1(N)c1ccc(=O)[nH]c1C2 (stereo not given), the “activity change, negative = cytotoxic” value is reported as 8.02% (inactive). For CC(=O)O[C@]1(C(C)=O)CC[C@H]2[C@@H]3C=C(Cl)C4=CC(=O)[C@@H]5C[C@H]5[C@]4(C)[C@@H]3CC[C@@]21C, the “activity change, negative = cytotoxic” value was -16.9% (inactive). In the case of Cc1[nH]c(C=C2C(=O)Nc3ccc(S(=O)(=O)N(C)c4cccc(Cl)c4)cc32)c(C)c1C(=O)N1CCN(C)CC1, the Potency is reported as 18.7 µM (active). In the case of CN(C)CCOc1ccc(C(=C(CCCl)c2ccccc2)c2ccccc2)cc1, the “activity change, negative = cytotoxic” value is reported as -0.248% (inactive). For COc1ccc2c(c1)CC[C@H]1[C@@H]2CC[C@]2(C)[C@@H](NCCCCCCN3C(=O)C=CC3=O)CC[C@H]12, the “activity change, negative = cytotoxic” value was 14.2% (inactive). With CCCCCCCCCCCCCCCC(=O)O[C@H]1[C@@H](O)[C@@H](O)[C@@H]([C@H](NC(=O)[C@@H]2C[C@@H](CCC)CN2C)[C@H](C)Cl)O[C@@H]1SC the “activity change, negative = cytotoxic” value was 12.4% (inactive). In the case of CC1CNc2c(cccc2S(=O)(=O)N[C@@H](CCCN=C(N)N)C(=O)N2CC[C@@H](C)C[C@@H]2C(=O)O)C1 (stereo not given in full), the “activity change, negative = cytotoxic” value is reported as 13.2% (inactive). With O=C(O)Cc1cccc(OCCCN(Cc2cccc(C(F)(F)F)c2Cl)CC(c2ccccc2)c2ccccc2)c1 the “activity change, negative = cytotoxic” value was 11.8% (inactive). In the case of CCOC(=O)[C@H]1O[C@H]1C(=O)N[C@@H](CC(C)C)C(=O)NCCC(C)C, the “activity change, negative = cytotoxic” value is reported as 0.007% (inactive). With COC(=O)[C@H](c1ccccc1Cl)N1CCc2sccc2C1 the “activity change, negative = cytotoxic” value was 6.66% (inactive). With CC(C)C[C@@H](C(=O)N[C@H](C(=O)OC1CCCC1)c1ccccc1)[C@H](O)C(=O)NO the “activity change, negative = cytotoxic” value was -2.21% (inactive). In the case of COc1ccc(C=CC(=O)Nc2ccccc2C(=O)O)cc1OC, the “activity change, negative = cytotoxic” value is reported as 2% (inactive). For COC1CCC(C(=O)c2ccc3nc4c(cc3c2)CCCO4)CC1 (stereo not given), the “activity change, negative = cytotoxic” value was -4.07% (inactive). In the case of O=C1NC(=O)C(c2cnc3ccccn23)=C1c1cn2c3c(cccc13)CN(C(=O)N1CCOCC1)CC2, the “activity change, negative = cytotoxic” value is reported as 5.11% (inactive). In the case of O=C(Nc1cccc2c(=O)cc(-c3nn[nH]n3)oc12)c1ccc(OCCCCc2ccccc2)cc1, the “activity change, negative = cytotoxic” value is reported as 10.9% (inactive). With CCC(C)SSc1ncc[nH]1 (stereo not given) the “activity change, negative = cytotoxic” value was -26.7% (inactive).
